# In PubChem BioAssay (NCATS):
# Records with an inconclusive call do not appear. Where a call stands in place of a potency, no number is given. Active and inactive are the calls of the source. Calls come from the whole dose curve; tested in HEK293 reporter line.
# Assay: qHTS for Inhibitors of the Functional Ribonucleoprotein Complex (vRNP) of Lymphocytic Choriomeningitis Arenaviruses (LCMV): Viability assay - alamar blue signal for LCMV Primary Screen (AID 1347085); note: nearly all actives have a fitted effect of over 80% in size
# Conditions: alamar blue viability counter-screen, LCMV vRNP screen cells; series mostly up to 57.5 µM
row,Compound,Potency
1,NC(CO)(CO)CO,inactive
2,CC(=O)OCC(=O)[C@@]1(OC(C)=O)[C@@H](C)C[C@H]2[C@@H]3C[C@H](F)C4=CC(=O)C=C[C@]4(C)[C@@]3(F)[C@@H](O)C[C@@]21C,inactive
3,Cc1nc2c([nH]1)c(=O)n(C)c(=O)n2Cc1ccco1,inactive
4,CC(=O)Nc1c(I)c(NC(C)=O)c(I)c(C(=O)O)c1I,inactive
5,CCOC(=O)[C@H](CCc1ccccc1)N[C@@H](C)C(=O)N1CCC[C@H]1C(=O)O,inactive
6,Cc1cc(=O)[nH]c(=S)[nH]1,inactive
7,CN1C(C)(C)CCCC1(C)C,inactive
8,Cc1cc(=O)c2c(O)c3c(O)cc(=O)c4c3c3c(cc(O)c1c23)C(C)(C)C=4O,inactive
9,CNC(=O)c1c(I)c(NC(C)=O)c(I)c(C(=O)O)c1I,inactive
10,CC(=O)N(CC(O)CO)c1c(I)c(C(=O)NCC(O)CO)c(I)c(C(=O)NCC(O)CO)c1I (stereo not drawn),inactive
11,CO[C@@]1(NC(=O)Cc2cccs2)C(=O)N2C(C(=O)O)=C(COC(N)=O)CS[C@@H]21,inactive
12,COc1ccc(C(=O)N2CCN(CC(=O)N3CCOCC3)CC2)cc1,inactive
13,O=C(/C=C/c1ccccc1)OCc1ccccc1,inactive
14,O=C1c2c(O)cccc2Cc2cccc(O)c21,inactive
15,NC(N)=Nc1nc(CSCC/C(N)=N/S(N)(=O)=O)cs1,inactive
16,CCNC(=O)/C=C/c1cccc(Br)c1,inactive
17,CC(=O)OC(C)OC(=O)C(C)c1ccc(-c2ccccc2)c(F)c1 (stereo not drawn),inactive
18,Nc1ncnc2c1ncn2[C@@H]1O[C@H](COP(=O)(O)O)[C@@H](O)[C@H]1O,inactive
19,CC(C(=O)O)c1ccc(/C=C2\CCCCC2=O)cc1 (stereo not drawn),inactive

row,Compound,Potency
1,CC1(C)S[C@@H]2[C@H](NC(=O)C(c3ccccc3)S(=O)(=O)O)C(=O)N2[C@H]1C(=O)O (stereo partly drawn),inactive
2,CN1CCN(CC(=O)N2c3ccccc3C(=O)Nc3cccnc32)CC1,inactive
3,CCOc1ccccc1OCC1CNCCO1 (stereo not drawn),inactive
4,CC(=O)c1ccc(S(=O)(=O)NC(=O)NC2CCCCC2)cc1,inactive
5,CCCCCCCCCCCCSCCOCCO,inactive
6,Cc1c(I)c(=O)n(-c2ccccc2)n1C,inactive
7,CCOC(=O)Oc1ccc(CCNC(=O)[C@H](CCSC)NC(C)=O)cc1OC(=O)OCC,inactive
8,CN=C(NC#N)Nc1ccc(C2=NNC(=O)CC2C)cc1 (stereo not drawn),inactive
9,O=C(O)CCCC[C@@H]1SC[C@@H]2NC(=O)N[C@@H]21,inactive
10,CN[C@@H](C)Cc1ccccc1,inactive
11,COc1cccc(OC)c1C(=O)N[C@@H]1C(=O)N2[C@@H]1SC(C)(C)[C@@H]2C(=O)O,inactive
12,NS(=O)(=O)c1cc2c(cc1Cl)NC(CC1CCCC1)NS2(=O)=O (stereo not drawn),inactive
13,CC1c2ccccc2CN1NC(=O)c1ccc(Cl)c(S(N)(=O)=O)c1 (stereo not drawn),inactive
14,COC(=O)c1ccc(NC(C)=O)cc1OC,inactive
15,CC(C)(Oc1ccc(C2CC2(Cl)Cl)cc1)C(=O)O (stereo not drawn),inactive
16,CCCCNC(=O)NS(=O)(=O)c1ccc(N)cc1,inactive
17,CC(C)(C)CC(C)(C)c1ccc(O)c(-n2nc3ccccc3n2)c1,inactive
18,CC(=O)N(CC(O)CO)c1c(I)c(C(=O)NCCO)c(I)c(C(=O)NCC(O)CO)c1I (stereo not drawn),inactive
19,O=C(O)c1ccc(S(=O)(=O)N(Cl)Cl)cc1,inactive
